# Results taken from PubChem BioAssay.
# The source made the active and inactive calls. Unless noted, no rule for the calls is given here.
# Legend:
# [1] = test system: Wnt5a (protein binding on small-molecule microarray); test: Wnt5a binders on small-molecule microarray, primary screen, biophysical, 635/667 nm fluorescence (AID 1142); details: 635 nm fluorescence, higher = more signal;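 also: fluorescence read at 667 nm with signal to noise per printed feature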
# [2] = cell viability in Huh7 cells, primary screen, cytotoxicity control for HCV replication inhibitor project, CellTiter-Glo luminescence, basal, 48 h (AID 1143); details: Huh7 HCV replicon, higher = more signal, called active from +8 up or from −8 down;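 also: Huh7 hepatoma cells carrying a hepatitis C replication reporter with no stimulus; test concentration not given here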
# [3] = P. aeruginosa biofilm formation inhibitors, primary screen, PAO1 strain, BacTiter-Glo luminescence, LB-PBS (AID 1144); details: 12 h, higher = more signal
# [4] = CREB reporter modulators without forskolin, primary screen, cell-based, PC12, CRE-LacZ reporter, unstimulated (AID 1145); details: no forskolin, luminescence, 4.5 h, higher = more signal, called active from +8 up or from −8 down
# [5] = CREB reporter modulators under forskolin, primary screen, cell-based, PC12, CRE-LacZ reporter, forskolin-stimulated (AID 1146); details: luminescence, 4.5 h, higher = more signal, called active from +8 up or from −8 down;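 also: PC12 cells with 6xCRE LacZ reporter stimulated by forskolin 10 µM; beta-galactosidase reporter signal reflecting CREB driven transcription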
# [6] = target: Streptavidin (Streptomyces avidinii) (UniProt P22629); test: streptavidin binders on small-molecule microarray, primary screen, artefact control for SMM compound annotation, biophysical, 635/667 nm fluorescence (AID 1147); details: streptavidin binding, higher = more signal;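 also: signal reflects streptavidin binding to arrayed compounds as a control protein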
# [7] = small-molecule binders of probe aInhba, primary screen, biochemical, small-molecule microarray, 635/667 nm fluorescence (AID 1148); details: higher = more signal;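 also: score merges 667nm spot fluorescence with signal-to-noise for antibody binding to printed compounds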
# [8] = target: Torsin-1A (Homo sapiens) (UniProt O14656); test: torsin A binders from cell lysate, primary screen, small-molecule microarray, wild-type, 635/667 nm (AID 1149); details: COS7 hTOR1A-WT lysate, 635 nm fluorescence, higher = more signal
# [9] = target: Torsin-1A (Homo sapiens) (UniProt O14656); test: small-molecule binders of mutant TOR1A in lysate, primary screen, cell lysate, small-molecule microarray, COS7 lysate, 635/667 nm fluorescence (AID 1150); details: COS7 hTOR1A mutant lysate, 635 nm fluorescence, higher = more signal;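 also: score pools 667 nm emission and signal to noise measuring lysate protein binding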
# [10] = test system: Sonic hedgehog protein (Shh); test: small-molecule binders of Shh protein, primary screen, biochemical, small-molecule microarray, 635/667 nm fluorescence (AID 1151); details: small-molecule microarray binding, 635 nm fluorescence; higher = more signal;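 also: Shh protein binding to compounds spotted on small-molecule microarray slides; score combines spot fluorescence intensity with signal-to-noise across triplicate slides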
# [11] = E. coli DRC41 culture turbidity changes, primary screen, E. coli filamentation inducer project, strain DRC41, OD650, 48 h (AID 1152);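 also: E. coli MC1000 strain DRC41 lacking acrAB efflux pump and sulA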; details: E. coli DRC41 (acrAB sulA), higher = more signal, called active from +8 up or from −8 down
# [12] = small-molecule binders of probe aLefty1, primary screen, biochemical, small-molecule microarray, 635/667 nm fluorescence (AID 1153); details: higher = more signal;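 also: score merges spot fluorescence with signal-to-noise ratio from the scanned slide images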
# [13] = PSAC antagonists in infected red cells, primary screen, cell-based, P. falciparum Indochina, OD700, 1 h (AID 1154); details: P. falciparum Indochina infected RBC osmotic lysis, higher = more signal, called active from +8 up or from −8 down
# [14] = PSAC antagonists in infected red cells, primary screen, cell-based, P. falciparum Indochina, OD700, 2 h (AID 1155);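 also: lysis reports solute entry through the parasite surface anion channel PSAC; channel blockers reduce lysis of infected cells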; details: P. falciparum Indochina infected erythrocytes, osmotic lysis OD700; higher = more signal, called active from +8 up or from −8 down
# [15] = osmotic lysis modulators in infected erythrocytes, primary screen, PSAC antagonist project, cell-based, P. falciparum Indochina, OD700, 3 h (AID 1156); details: higher = more signal, called active from +8 up or from −8 down
# [16] = PSAC antagonists in infected red cells, primary screen, cell-based, P. falciparum Indochina, OD700, 18 h (AID 1157); details: P. falciparum Indochina infected erythrocytes, osmotic lysis OD700, 18 h; higher = more signal, called active from +8 up or from −8 down
# [17] = modulators of S6 phosphorylation in cells, primary screen, cell-based, A549, cytoblot, luminescence, serum-stimulated (AID 1158); details: A549 phospho-S6 cytoblot, 5 h, higher = more signal;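 also: serum-stimulated A549 lung adenocarcinoma cells; signal is phosphorylated S6 detected by cytoblot immunostaining with HRP secondary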
# [18] = target: NADPH oxidase 2 (Homo sapiens) (UniProt P04839); test: NOX2-dependent H2O2 signal modulators, primary screen, NOX inhibitor project, cell-based, HEK293-NOX2, PMA-stimulated, Amplex Red fluorescence (AID 1159); details: 45 min, higher = more signal, called active from +8 up or from −8 down; also: test concentration not given here
# [19] = target: NADPH oxidase 4 (Homo sapiens) (UniProt Q9NPH5); test: NOX4-dependent H2O2 signal modulators, primary screen, NOX inhibitor project, cell-based, HEK293-NOX4, tetracycline-induced, Amplex Red fluorescence (AID 1160); details: 45 min, higher = more signal, called active from +8 up or from −8 down
# [20] = target: NADPH oxidase 5 (Homo sapiens) (UniProt Q96PH1); test: NOX5-dependent H2O2 signal modulators, primary screen, NOX inhibitor project, cell-based, HEK293-NOX5, Amplex Red fluorescence (AID 1161); details: HEK293-NOX5, ionomycin, 45 min, higher = more signal
# Sequence of NADPH oxidase 5 (Homo sapiens) (Q96PH1 whole entry, looked up): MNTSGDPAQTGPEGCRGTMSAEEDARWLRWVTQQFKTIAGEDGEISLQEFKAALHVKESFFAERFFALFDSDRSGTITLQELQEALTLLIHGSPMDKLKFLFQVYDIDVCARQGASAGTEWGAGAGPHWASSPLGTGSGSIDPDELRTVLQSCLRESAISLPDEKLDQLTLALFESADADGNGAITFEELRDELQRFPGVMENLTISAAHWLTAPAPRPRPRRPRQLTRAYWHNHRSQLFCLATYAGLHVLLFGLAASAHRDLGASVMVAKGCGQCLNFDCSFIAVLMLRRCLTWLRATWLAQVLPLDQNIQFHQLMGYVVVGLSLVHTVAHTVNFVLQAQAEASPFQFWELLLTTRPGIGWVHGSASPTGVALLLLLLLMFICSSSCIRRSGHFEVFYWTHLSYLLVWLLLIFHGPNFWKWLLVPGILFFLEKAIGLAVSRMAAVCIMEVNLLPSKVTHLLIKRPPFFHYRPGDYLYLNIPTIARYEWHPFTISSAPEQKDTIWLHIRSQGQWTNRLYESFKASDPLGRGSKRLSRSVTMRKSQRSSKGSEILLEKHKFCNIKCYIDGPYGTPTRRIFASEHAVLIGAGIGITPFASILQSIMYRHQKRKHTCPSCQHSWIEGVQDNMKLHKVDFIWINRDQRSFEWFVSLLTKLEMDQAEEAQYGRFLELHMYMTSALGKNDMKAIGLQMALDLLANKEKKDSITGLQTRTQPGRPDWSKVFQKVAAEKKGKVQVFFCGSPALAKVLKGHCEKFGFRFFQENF
# Sequence of Torsin-1A (Homo sapiens) (O14656 whole entry, looked up): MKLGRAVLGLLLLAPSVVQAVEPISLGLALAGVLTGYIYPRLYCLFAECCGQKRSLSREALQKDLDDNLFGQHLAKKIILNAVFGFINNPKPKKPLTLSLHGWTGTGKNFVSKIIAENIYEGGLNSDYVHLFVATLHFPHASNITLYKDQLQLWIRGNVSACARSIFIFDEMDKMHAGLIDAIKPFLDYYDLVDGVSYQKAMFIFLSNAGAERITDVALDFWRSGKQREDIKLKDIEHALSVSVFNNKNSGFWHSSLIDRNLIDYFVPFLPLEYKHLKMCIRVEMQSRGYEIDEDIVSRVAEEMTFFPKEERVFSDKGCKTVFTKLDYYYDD
# Sequence of Streptavidin (Streptomyces avidinii) (P22629 whole entry, looked up): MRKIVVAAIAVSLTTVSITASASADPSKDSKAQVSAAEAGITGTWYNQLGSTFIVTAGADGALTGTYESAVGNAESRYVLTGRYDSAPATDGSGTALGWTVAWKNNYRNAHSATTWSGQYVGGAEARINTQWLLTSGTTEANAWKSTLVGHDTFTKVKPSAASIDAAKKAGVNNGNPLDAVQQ
# Sequence of NADPH oxidase 2 (Homo sapiens) (P04839 whole entry, looked up): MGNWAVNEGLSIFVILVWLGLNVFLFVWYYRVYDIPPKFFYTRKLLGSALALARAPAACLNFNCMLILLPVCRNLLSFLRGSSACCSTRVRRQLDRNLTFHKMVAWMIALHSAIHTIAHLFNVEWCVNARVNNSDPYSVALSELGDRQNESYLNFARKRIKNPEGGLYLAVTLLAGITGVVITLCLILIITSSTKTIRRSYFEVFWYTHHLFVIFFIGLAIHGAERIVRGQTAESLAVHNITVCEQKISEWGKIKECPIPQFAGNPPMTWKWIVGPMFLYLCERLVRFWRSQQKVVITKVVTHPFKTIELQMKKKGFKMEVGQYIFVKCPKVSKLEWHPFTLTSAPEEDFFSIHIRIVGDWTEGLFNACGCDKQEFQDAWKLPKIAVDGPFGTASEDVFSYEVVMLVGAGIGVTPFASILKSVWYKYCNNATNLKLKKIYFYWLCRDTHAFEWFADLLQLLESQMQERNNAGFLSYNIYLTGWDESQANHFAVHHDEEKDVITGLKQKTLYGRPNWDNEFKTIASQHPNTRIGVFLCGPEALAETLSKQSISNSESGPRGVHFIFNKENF
# Sequence of NADPH oxidase 4 (Homo sapiens) (Q9NPH5 whole entry, looked up): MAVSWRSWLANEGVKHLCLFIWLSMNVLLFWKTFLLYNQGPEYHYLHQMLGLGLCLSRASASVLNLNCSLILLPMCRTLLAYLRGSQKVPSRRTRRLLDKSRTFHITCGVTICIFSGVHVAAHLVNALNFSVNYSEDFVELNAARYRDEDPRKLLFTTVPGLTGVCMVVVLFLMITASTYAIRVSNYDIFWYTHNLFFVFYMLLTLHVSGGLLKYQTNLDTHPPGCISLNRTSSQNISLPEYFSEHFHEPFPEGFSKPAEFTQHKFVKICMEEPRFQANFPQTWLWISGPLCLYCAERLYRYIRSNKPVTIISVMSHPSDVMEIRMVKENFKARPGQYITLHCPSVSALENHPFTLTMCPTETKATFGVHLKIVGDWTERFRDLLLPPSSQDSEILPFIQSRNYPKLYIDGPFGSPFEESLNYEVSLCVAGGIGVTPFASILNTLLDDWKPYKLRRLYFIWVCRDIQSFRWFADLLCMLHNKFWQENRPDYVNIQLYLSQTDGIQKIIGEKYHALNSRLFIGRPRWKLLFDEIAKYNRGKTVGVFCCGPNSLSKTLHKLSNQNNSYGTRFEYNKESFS
structure (smiles),measurement,setting,value
O=C1OCCC/C=C\[C@H]2OC34C=CCN(CCN5CCOCC5)C(=O)[C@H]3N(CCO)C(=O)[C@@H]4C12 (stereo not given in full),composite z-score,[1],-0.425
same,z-score,[2],0.364 (inactive)
same,z-score,[3],0.145 (inactive)
same,z-score,[4],-0.342 (inactive)
same,z-score,[5],0.0806 (inactive)
same,composite z-score,[6],-0.671
same,composite z-score,[7],-0.203
same,composite z-score,[8],-0.176
same,composite z-score,[9],-0.506
same,composite z-score,[10],-0.703
same,z-score,[11],0.216 (inactive)
same,composite z-score,[12],-0.231
same,z-score,[13],0.588 (inactive)
same,z-score,[14],0.921 (inactive)
same,z-score,[15],0.723 (inactive)
same,z-score,[16],0.382 (inactive)
same,z-score,[17],-0.364
same,z-score,[18],0.61 (inactive)
same,z-score,[19],-0.342 (inactive)
same,z-score,[20],0.494
O=C1C2C=CC(C(O)c3ccc(Br)cc3)N(n3cnnc3)C2C(=O)N1Cc1ccccc1 (stereo not given),composite z-score,[1],0.175
same,z-score,[2],0.245 (inactive)
same,z-score,[3],0.913 (inactive)
same,z-score,[4],0.127 (inactive)
same,z-score,[5],1.03 (inactive)
same,composite z-score,[6],1.27
same,composite z-score,[7],-0.0375
same,composite z-score,[8],0.489
same,composite z-score,[9],1.05
same,composite z-score,[10],0.232
same,z-score,[11],-2.21 (inactive)
same,composite z-score,[12],0.152
same,z-score,[13],0.922 (inactive)
same,z-score,[14],1.16 (inactive)
same,z-score,[15],0.107 (inactive)
same,z-score,[16],0.756 (inactive)
same,z-score,[17],-0.738
same,z-score,[18],0.101 (inactive)
same,z-score,[19],2.59 (inactive)
same,z-score,[20],0.964
[N-]=[N+]=NCc1ccccc1C[C@]1(C(=O)N2CCOCC2)N=C(c2ccc(OCCCO)cc2)O[C@H]1c1ccccc1,composite z-score,[1],0.258
same,z-score,[2],-5.35 (inactive)
same,z-score,[3],-0.764 (inactive)
same,z-score,[4],0.391 (inactive)
same,z-score,[5],-1.5 (inactive)
same,composite z-score,[6],0.981
same,composite z-score,[7],0.0091
same,composite z-score,[8],0.0039
same,composite z-score,[9],0.348
same,composite z-score,[10],-0.147
same,z-score,[11],1.07 (inactive)
same,composite z-score,[12],0.208
same,z-score,[13],29.4 (active)
same,z-score,[14],24.2 (active)
same,z-score,[15],0.785 (inactive)
same,z-score,[16],1.5 (inactive)
same,z-score,[17],1.57
same,z-score,[18],-1.95 (inactive)
same,z-score,[19],-0.399 (inactive)
same,z-score,[20],-1.32
[N-]=[N+]=NCc1ccccc1C[C@]1(C(=O)NCc2ccccc2)COC(c2ccc(OCCCO)cc2)=N1,composite z-score,[1],-0.0113
same,z-score,[2],-5.27 (inactive)
same,z-score,[3],0.664 (inactive)
same,z-score,[4],1.72 (inactive)
same,z-score,[5],0.232 (inactive)
same,composite z-score,[6],0.469
same,composite z-score,[7],0.0301
same,composite z-score,[8],-0.328
same,composite z-score,[9],0.784
same,composite z-score,[10],-1.13
same,z-score,[11],0.104 (inactive)
same,composite z-score,[12],-0.373
same,z-score,[13],28.9 (active)
same,z-score,[14],24.6 (active)
same,z-score,[15],4.42 (inactive)
same,z-score,[16],2.78 (inactive)
same,z-score,[17],-0.153
same,z-score,[18],-2.28 (inactive)
same,z-score,[19],-0.958 (inactive)
same,z-score,[20],-1.81
C=CCC(OC(C)=O)[C@@H]1[C@@H](N(Cc2ccc(-c3cccc(C(F)(F)F)c3)o2)C(=O)c2ccc(C)cc2)c2cc(OCCCO)ccc2N1C(=O)c1ccc2ccccc2n1 (stereo not given in full),composite z-score,[1],0.0861
same,z-score,[2],0.0775 (inactive)
same,z-score,[3],-0.293 (inactive)
same,z-score,[4],0.395 (inactive)
same,z-score,[5],-0.0797 (inactive)
same,composite z-score,[6],0.256
same,composite z-score,[7],-0.151
same,composite z-score,[8],-0.138
same,composite z-score,[9],0.114
same,composite z-score,[10],0.978
same,z-score,[11],1.55 (inactive)
same,composite z-score,[12],0.235
same,z-score,[13],1.97 (inactive)
same,z-score,[14],0.435 (inactive)
same,z-score,[15],-0.225 (inactive)
same,z-score,[16],0.0644 (inactive)
same,z-score,[17],-0.218
same,z-score,[18],-0.0312 (inactive)
same,z-score,[19],0.95 (inactive)
same,z-score,[20],2.06
CCN(CC)c1ccc(N2CC=CC34O[C@@H]5/C=C\CCCOC(=O)C5[C@H]3C(=O)N(CCCO)[C@@H]4C2=O)cc1 (stereo not given in full),composite z-score,[1],-0.674
same,z-score,[2],0.273 (inactive)
same,z-score,[3],2.24 (inactive)
same,z-score,[4],-0.212 (inactive)
same,z-score,[5],-0.473 (inactive)
same,composite z-score,[6],-1.12
same,composite z-score,[7],-0.157
same,composite z-score,[8],-1.94
same,composite z-score,[9],-1.45
same,composite z-score,[10],-0.18
same,z-score,[11],-0.522 (inactive)
same,composite z-score,[12],0.235
same,z-score,[13],1.78 (inactive)
same,z-score,[14],0.225 (inactive)
same,z-score,[15],-0.462 (inactive)
same,z-score,[16],0.308 (inactive)
same,z-score,[17],-0.219
same,z-score,[18],0.024 (inactive)
same,z-score,[19],0.558 (inactive)
same,z-score,[20],0.931
CC[C@@H]1C=C(C(=O)O)[C@H](c2ccc(C(C)C)cc2)N1S(=O)(=O)c1ccc(C)cc1,composite z-score,[1],0.764
same,z-score,[2],-0.822 (inactive)
same,z-score,[3],0.448 (inactive)
same,z-score,[4],-0.0137 (inactive)
same,z-score,[5],-0.0578 (inactive)
same,composite z-score,[6],0.939
same,composite z-score,[7],0.432
same,composite z-score,[8],0.145
same,composite z-score,[9],1.22
same,composite z-score,[10],0.34
same,z-score,[11],-0.646 (inactive)
same,composite z-score,[12],1.36
same,z-score,[13],0.998 (inactive)
same,z-score,[14],0.845 (inactive)
same,z-score,[15],0.105 (inactive)
same,z-score,[16],0.709 (inactive)
same,z-score,[17],-0.334
same,z-score,[18],0.685 (inactive)
same,z-score,[19],-0.418 (inactive)
same,z-score,[20],-0.0711
C#C[C@H]1Oc2ccccc2S(=O)(=O)N2CCC[C@@H]12,composite z-score,[1],-0.0713
same,z-score,[2],-0.0352 (inactive)
same,z-score,[3],-0.0287 (inactive)
same,z-score,[4],0.126 (inactive)
same,z-score,[5],1.3 (inactive)
same,composite z-score,[6],-0.14
same,composite z-score,[7],-0.278
same,composite z-score,[8],0.461
same,composite z-score,[9],0.512
same,composite z-score,[10],1.63
same,z-score,[11],-0.789 (inactive)
same,composite z-score,[12],-0.106
same,z-score,[13],0.264 (inactive)
same,z-score,[14],0.276 (inactive)
same,z-score,[15],0.0691 (inactive)
same,z-score,[16],0.0594 (inactive)
same,z-score,[17],0.213
same,z-score,[18],0.281 (inactive)
same,z-score,[19],-1.29 (inactive)
same,z-score,[20],-0.494
O=C(NCC(O)CO)[C@]1(CCS(=O)(=O)c2ccccc2)N=C(c2ccc(OCCCO)cc2)O[C@@H]1c1ccccc1 (stereo not given in full),composite z-score,[1],0.299
same,z-score,[2],-0.084 (inactive)
same,z-score,[3],0.295 (inactive)
same,z-score,[4],0.596 (inactive)
same,z-score,[5],-0.0842 (inactive)
same,composite z-score,[6],1.03
same,composite z-score,[7],-0.0567
same,composite z-score,[8],0.499
same,composite z-score,[9],1.48
same,composite z-score,[10],-1.05
same,z-score,[11],-0.374 (inactive)
same,composite z-score,[12],0.0371
same,z-score,[13],25.6 (active)
same,z-score,[14],6.78 (inactive)
same,z-score,[15],1.61 (inactive)
same,z-score,[16],0.987 (inactive)
same,z-score,[17],-0.516
same,z-score,[18],1.4 (inactive)
same,z-score,[19],0.762 (inactive)
same,z-score,[20],-0.186
